In PubChem BioAssay AID504652 (National Center for Advancing Translational Sciences (NCATS), 2011) one finds activity change, negative = inhibition data, which are given here for 58 compounds.

Among all 360,000 compounds or so, about 11,000 (3.1%) were called active. Rule as the data show it: active = activity change below about -30%; inactive = the rest. The entries come from a sample that favours actives as a whole.
% is scaled to controls: 0 for no effect and ±100 for the full control effect.

The target in the experiment is D(1A) dopamine receptor (Homo sapiens) (UniProt P21728). Description: Antagonist of Human D 1 Dopamine Receptor: qHTS. The following applies: HEK293 TREx D1 cells, calcium flux, dopamine EC80; at 10 µM; active compounds read low. In short, it runs like this: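 Calcium flux readout: force-coupled, inducible Hek293 Trex D1 line, cells induced overnight at 30 C with tetracycline, dye-loaded 30–90 min at RT. Antagonism scored against EC80 dopamine challenge given 180 s after compound.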
Chain of D(1A) dopamine receptor (Homo sapiens) (P21728 whole entry, looked up): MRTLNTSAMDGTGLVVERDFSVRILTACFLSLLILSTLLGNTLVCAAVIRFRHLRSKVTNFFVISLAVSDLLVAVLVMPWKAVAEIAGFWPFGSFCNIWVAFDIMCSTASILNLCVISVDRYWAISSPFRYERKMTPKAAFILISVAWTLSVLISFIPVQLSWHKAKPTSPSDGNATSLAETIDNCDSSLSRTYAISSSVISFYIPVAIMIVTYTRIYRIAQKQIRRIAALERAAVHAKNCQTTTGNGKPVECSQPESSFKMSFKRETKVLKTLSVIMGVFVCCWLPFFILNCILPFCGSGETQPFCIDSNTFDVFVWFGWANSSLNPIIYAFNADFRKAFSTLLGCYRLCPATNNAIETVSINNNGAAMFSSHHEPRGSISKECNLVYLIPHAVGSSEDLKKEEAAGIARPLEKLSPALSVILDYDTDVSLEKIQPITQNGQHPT
In general terms: In qHTS, concentration-response curves come from the screen itself.
Regarding `CCCNC(=O)c1ccc(N2CCC3(CC2)CC(c2cccc(Br)c2)=NO3)c(NC(=O)c2ccco2)c1`, the activity change, negative = inhibition was -2.71% (inactive).

On to `COc1cc(C(=S)N2CCOCC2)cc(OC)c1OC(=O)c1ccc([N+](=O)[O-])cc1[N+](=O)[O-]`, for which the activity change, negative = inhibition is -16.4% (inactive).

Regarding `Cc1ccc(C)c(S(=O)(=O)Nc2cc(C)on2)c1`, the activity change, negative = inhibition is -1.84% (inactive).

Take `COc1ccc(O)c(C(=O)c2cnc3c(c2)c(-c2ccc(F)cc2)c(C#N)c(=O)n3C)c1`: the activity change, negative = inhibition is 0.727% (inactive).

On to `CNc1ccc(NC(C)=O)cc1[N+](=O)[O-]`, for which the activity change, negative = inhibition is -1.26% (inactive).

As to `C=CCn1c(=S)[nH]c2scc(-c3ccco3)c2c1=O`, the activity change, negative = inhibition was -62.9% (active).

On to `CC1=NNC(=O)C1CCC(=O)N/N=C\c1ccc(Cl)c(Cl)c1` (stereo not drawn), for which the activity change, negative = inhibition is 6.69% (inactive).

For `C#CCOCCOCCOCCNc1nc(N2CCN(C(=O)[C@H](CCCCN)n3cc([C@@H](N)C(C)CC)nn3)CC2)nc(N2CCN(C(=O)[C@H](Cc3ccc(O)cc3)n3cc([C@@H](N)C(C)CC)nn3)CC2)n1` (stereo partly drawn), the activity change, negative = inhibition was -11.3% (inactive).

For `Cc1cc(NS(=O)(=O)c2ccccc2)no1`, the activity change, negative = inhibition was -52.3% (active).

On to `COc1ccc(-c2noc(CSc3nc4ccc(C)cc4[nH]3)n2)cc1`, for which the activity change, negative = inhibition was -1.27% (inactive).

In the case of `COc1cc(/C=N/O)ccc1OCc1ccc([N+](=O)[O-])cc1`, the activity change, negative = inhibition is -35.1% (active).

On to `CN(C)[C@@H]1C(=O)C(C(N)=O)=C(O)[C@@]2(O)C(=O)C3=C(O)c4c(O)ccc(Cl)c4[C@@H](O)[C@H]3C[C@@H]12`, for which the activity change, negative = inhibition was -42.8% (active).

Take `O=C(Cn1cnc2c(cnn2-c2ccc(F)cc2)c1=O)NCCc1ccccc1`: the activity change, negative = inhibition is -6.16% (inactive).

With `CN1CCN(CCC(=O)N/N=C/C=C2\N(C)c3ccccc3C2(C)C)CC1`, the activity change, negative = inhibition is -8.35% (inactive).

Turning to `CCCCOc1ccc(CSC(=N)N)cc1[N+](=O)[O-]`, the activity change, negative = inhibition is 25.1% (inactive).

On to `Cc1ccc2c(=O)c(C(=O)c3cccc(Cl)c3)cn(CC(=O)NCc3ccccc3)c2n1`, for which the activity change, negative = inhibition is -33.4% (active).

For `Cc1cccc(NC(=S)NCCc2ccc(F)cc2)c1C`, the activity change, negative = inhibition is -6.25% (inactive).

As for `Cc1nn(Cc2ccccc2)c(C)c1CNC(=O)c1ccc(F)c(S(=O)(=O)N2CCOCC2)c1`, the activity change, negative = inhibition is -20.4% (inactive).

In the case of `COc1cc(OC)c(NC(=O)N2CC3CCCN3c3ccccc32)cc1Cl` (stereo not drawn), the activity change, negative = inhibition was 46.3% (inactive).

In the case of `CCC(=O)N1c2ccccc2CC1C(=O)N1CCN(c2ccccc2)CC1` (stereo not drawn), the activity change, negative = inhibition is -1.25% (inactive).

Regarding `CCOc1ccccc1CNC(=O)Nc1cn(CC(C)C)c(=O)c2ccccc12`, the activity change, negative = inhibition is -9.18% (inactive).

For the compound `CCOc1ccc(NC(=O)CCc2c(C)nn(-c3ccc(N4CCCC4)nn3)c2C)cc1`, the activity change, negative = inhibition was 4.71% (inactive).

Turning to `O=C(Nc1ccc(Br)cc1)c1cc2nc(-c3ccccc3)cc(-c3ccccc3)n2n1`, the activity change, negative = inhibition is -10.1% (inactive).

Regarding `COC(=O)c1sccc1NC(=O)CCC1CCCC1`, the activity change, negative = inhibition was 1.13% (inactive).

With `CCOC(=O)CSc1nnc(NC(=O)c2cccc(S(=O)(=O)N3CCCC3)c2)s1`, the activity change, negative = inhibition was -6.95% (inactive).

As to `COc1cc(Cl)c(C)cc1Nc1nnc(-n2nc(C)cc2C)c2ccccc12`, the activity change, negative = inhibition is -5.89% (inactive).

In the case of `Cn1c(=O)c2c(nc(SCC(=O)Nc3ccc(F)cc3)n2Cc2ccccc2)n(C)c1=O`, the activity change, negative = inhibition is 6.42% (inactive).

In the case of `COc1cccc(COC(=O)C2CCN(S(=O)(=O)c3ccc(Cl)cc3)CC2)c1OC`, the activity change, negative = inhibition is -32.8% (active).

On to `CCc1ccc(-n2nnc(-c3nc(-c4ccccc4)no3)c2C)cc1`, for which the activity change, negative = inhibition is -9.23% (inactive).

As to `CCOc1cc(/C=C(\C#N)C(=O)Nc2ccccc2C)ccc1OCc1cc(=O)n2nc(CC)sc2n1`, the activity change, negative = inhibition is 4.8% (inactive).

In the case of `CC(=O)N1CCCc2cc(S(=O)(=O)CCC(=O)N3CCN(c4ccccc4)CC3)ccc21`, the activity change, negative = inhibition was -0.97% (inactive).

For the compound `CC(=O)c1ccc(NC(=O)c2nc(-c3ccc(C)cc3)n3c2CCCCC3)cc1`, the activity change, negative = inhibition was -2.03% (inactive).

With `Cc1ccn2c(Nc3ccc4c(c3)OCCO4)c(-c3ccc(C)s3)nc2c1`, the activity change, negative = inhibition was -15.7% (inactive).

In the case of `O=[S+]([O-])(c1ccc2c(c1)OCCO2)N1CCN([S+](=O)([O-])c2c(Cl)cc(Cl)cc2Br)CC1`, the activity change, negative = inhibition is -16.4% (inactive).

On to `CCOC(=O)N1CCN(C(=O)c2ccc(S(=O)(=O)Nc3cccc(C(F)(F)F)c3)cc2)CC1`, for which the activity change, negative = inhibition was -41.7% (active).

As to `Cc1ccc(S(=O)(=O)n2nc(C)c(S(=O)(=O)N3CCCCCC3)c2C)cc1`, the activity change, negative = inhibition is 17.9% (inactive).

For the compound `O=C(Nc1ccccc1Cc1ccccc1)c1ccc2c(c1)SC1=NS(=O)(=O)CCN12`, the activity change, negative = inhibition is -30.1% (active).

Take `COc1ccc(-c2[nH]c3c(c2-c2c(-n4cccc4)n(C)c(=O)n(C)c2=O)c(=O)n(C)c(=O)n3C)cc1`: the activity change, negative = inhibition was 1.12% (inactive).

In the case of `Cn1c(CC(=O)Nc2ccccc2)nnc1SCC(=O)c1ccccc1`, the activity change, negative = inhibition is -16.4% (inactive).

As to `CCCCCn1c(CCNC(=O)c2ccc(F)cc2)nc2ccccc21`, the activity change, negative = inhibition was -29.3% (inactive).

For `CCOC(=O)c1ccc(N2C(=O)c3[nH]nc(-c4ccccc4)c3C2c2ccc(C(C)C)cc2)cc1` (stereo not drawn), the activity change, negative = inhibition was 49.1% (inactive).

Consider `OCCNCc1cccc(OCc2ccccc2Cl)c1`, for which the activity change, negative = inhibition was 0.511% (inactive).

In the case of `CCc1ccc(NC(=O)c2cc3c(=O)n(Cc4cccnc4)ccc3nc2C)cc1`, the activity change, negative = inhibition was -4.72% (inactive).

Consider `Fc1ccccc1Oc1ncnc2c1oc1ccccc12`, for which the activity change, negative = inhibition is -11.6% (inactive).

Turning to `CCOc1cc(NC(=O)Nc2ccccc2)c(OCC)cc1NC(=O)CC`, the activity change, negative = inhibition was 0.545% (inactive).

Consider `CCCOc1cccc(C(=O)Nc2cccc(NC(=O)c3ccc(C(C)(C)C)cc3)c2)c1`, for which the activity change, negative = inhibition is -1.05% (inactive).

In the case of `COc1ccccc1CNc1ccc(-c2nc(-c3ccccc3C)no2)cc1[N+](=O)[O-]`, the activity change, negative = inhibition was -10.5% (inactive).

For the compound `Cc1ccc(Nc2ccc(C(N)=O)cc2[N+](=O)[O-])cc1`, the activity change, negative = inhibition is -47.2% (active).

On to `Cc1ccc2nc(N3CCN(c4cccc(Cl)c4)CC3)c3nnnn3c2c1`, for which the activity change, negative = inhibition was -5.5% (inactive).

On to `CC(Nc1nc(N2CCN(CCO)CC2)nc2ccccc12)c1ccccc1` (stereo not drawn), for which the activity change, negative = inhibition is 2.98% (inactive).

As to `O=C(CSc1nc2nccnc2c(=O)n1CCc1c[nH]c2ccccc12)Nc1ccccc1F`, the activity change, negative = inhibition was -39.8% (active).

Regarding `NC(=O)c1ccc(Nc2ccc3c(c2)CCC3)c([N+](=O)[O-])c1`, the activity change, negative = inhibition is -48.2% (active).

Turning to `CCN(Cc1ccccc1)C(=O)Cc1ccc(OC)c(S(=O)(=O)N2CCOCC2)c1`, the activity change, negative = inhibition was -8.6% (inactive).

Regarding `Cc1ccc(S(=O)(=O)CCC(=O)Nc2nnc(CC(C)C)s2)cc1`, the activity change, negative = inhibition is 6.37% (inactive).

On to `Cn1nc(-c2ccccc2)c(CO)c1Sc1ccccc1`, for which the activity change, negative = inhibition was -64.5% (active).

With `Cc1ccc(CSc2nc3[nH]ncc3c(=O)[nH]2)cc1`, the activity change, negative = inhibition was -7.82% (inactive).

For `CC(=O)c1cc(C#N)c(N2CC(C)OC(C)C2)nc1C` (stereo not drawn), the activity change, negative = inhibition was -0.422% (inactive).

Take `Cc1ccc(S(=O)(=O)Nc2ccc3ncccc3c2)cc1`: the activity change, negative = inhibition is -37.6% (active).
